These results are taken from PubChem BioAssay (NCATS).

Records with an inconclusive call do not appear. Unmarked numbers belong to inactive results. Calls of active or inactive are those of the source. Calls follow the shape of the dose curve; as a rule, active = well fitted inhibition curve with a large enough effect; inconclusive = small, poorly fitted or top-dose-only effect; inactive = flat fitted curve, though single readings scatter.

The subject of the assay is Zika virus NS2B-NS3 protease. The assay can be described thus: Primary screen GU AMC qHTS for Zika virus inhibitors (AID 1347154).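 Also: 0% = no-inhibitor control and -100% = no-enzyme control; nearly all actives have a fitted effect of over 70% in size.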 The conditions noted are these: Zika NS2B-NS3 unlinked protease, AMC fluorogenic substrate; series mostly up to 54.1 µM; activity change, negative = inhibition: at the top concentration. An outline of the steps:
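Unlinked Zika NS2B hydrophilic domain–NS3 protease complex at 25 nM in 10 mM Tris-HCl pH 8.0, 0.01% Tween 20, with an AMC peptide substrate. Fluorescence change (340/450 nm) over 15 min at room temperature, normalized to controls, fitted to 4-parameter Hill.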
Turning to `FC1(F)C(F)(F)C(F)(F)C2(F)C(F)(F)C(F)(F)C(F)(F)C(F)(F)C2(F)C1(F)F` (centres undefined), the “activity change, negative = inhibition” value is -14.9%.

On to `Nc1ccc(S(=O)(=O)Nc2cnc3ccccc3n2)cc1`, for which the “activity change, negative = inhibition” value is -4%.

On to `Oc1ccccc1C=NCc1ccccc1`, for which the “activity change, negative = inhibition” value is 1.53%.

With `OC1C(O)C(O)C(O)C(O)C1O` (centres undefined), the “activity change, negative = inhibition” value was 3.36%.

As to `CC(=O)Nc1ccc(CC(=O)O)cc1`, the “activity change, negative = inhibition” value is 7.1%.

For `N=C(N)N1CCc2ccccc2C1`, the activity change, negative = inhibition was 1.62% [at 4.99 µM].

In the case of `CCCN(CCC)S(=O)(=O)c1ccc(C(=O)O)cc1`, the “activity change, negative = inhibition” value was 11.9%.

For the molecule `Cc1nc(-c2ccc(Cl)cc2)oc1COC(C)(C)C(=O)O`, the “activity change, negative = inhibition” value is -7.55%.

On to `COc1cc(NS(=O)(=O)c2ccc(N)cc2)ncn1`, for which the “activity change, negative = inhibition” value was -2.92%.

Consider `COc1ccc(C(=O)c2ccccc2O)c(O)c1`, for which the “activity change, negative = inhibition” value is -9.62%.

For the molecule `CN1CCN(c2cc3c(cc2F)c(=O)c(C(=O)O)cn3-c2ccc(F)cc2)CC1`, the “activity change, negative = inhibition” value is -12.3%.

Regarding `Cc1ccc2c(Br)cc(Br)c(O)c2n1`, the “activity change, negative = inhibition” value is -7.4%.

As for `CC(=O)Nc1ccc(OCC(O)CNC(C)C)cc1` (centres undefined), the “activity change, negative = inhibition” value is -4.3%.

As to `Clc1cccc(C(c2ccc3nc[nH]c3c2)n2ccnc2)c1` (centres undefined), the “activity change, negative = inhibition” value was 1.16%.

As for `C[C@]12CCC(=O)C=C1C=C[C@@H]1[C@@H]2CC[C@@]2(C)[C@H]1CC[C@@]21CCC(=O)O1`, the “activity change, negative = inhibition” value was 2.34%.

With `Nc1nc(-c2ccccc2)c(Br)c(=O)[nH]1`, the “activity change, negative = inhibition” value was -3.04%.

In the case of `O=C1C(=O)c2ccccc2C(O)=C1C1CCC(c2ccc(Cl)cc2)CC1` (centres undefined), the Potency entry is “inactive”.

For the molecule `CCNC(=O)/C=C/c1cccc(Br)c1`, the “activity change, negative = inhibition” value was -4.07%.

For `COc1ccc2c(c1)c1c3n2CCN(C)C3=NCC1`, the “activity change, negative = inhibition” value was -4.66%.
